# From the supplement of paper PMC10646978
# ± gives the standard deviation.
# Assays:
# Details in all cases: modulator concentration 10 µM
# [1] = tested on: RAW-Dual (murine macrophage reporter line); test: NF-kB reporter (SEAP) activity fold change vs agonist alone; higher = enhanced NF-kB activity
# Outline: (§1)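 Overnight stimulation with a PRR agonist followed pre-incubation for 1 hour at 37 °C with compound at 10 μM final. This was done in RAW-Dual murine macrophage reporter cells seeded at 50 000 per well in 384-well plates. NF-κB (SEAP, QUANTI-Blue absorbance at 620 nm) and IRF (Lucia luciferase, QUANTI-Luc luminescence) were read from the supernatant. Each reporter's fold change relative to the mean agonist-only control on the same plate was averaged over replicate plates.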
# [2] = tested on: RAW-Dual (murine macrophage reporter line); test: IRF reporter (Lucia luciferase) activity fold change vs agonist alone; higher = enhanced IRF activity
# Outline: as §1
# [3] = tested on: RAW-Dual (murine macrophage reporter line); test: viability score (confluency relative to resting cells, overnight) (fraction); higher = more viable, active = viable (0.7 or more)
# Outline: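 RAW-Dual macrophages in 384-well plates were incubated overnight with compound, final concentration 10 μM. Confluency images from IncuCyte were processed in IncuCyte software into two masks covering all imaged wells. The viability score is each well's confluency relative to resting cells, and a compound met the cutoff when both masks exceeded 70% of resting cells.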
# [4] = agonist: CpG ODN 1826 0.5 ug/mL
SMILES,"NF-kB reporter [1, 4]",NF-kB reporter ([1]; agonist: LPS 0.1 ug/mL),NF-kB reporter ([1]; agonist: MPLA […]),IRF reporter ([2]; agonist: 3'3'-cGAMP 10 ug/mL),IRF reporter ([2]; agonist: LPS 0.1 ug/mL),IRF reporter ([2]; agonist: MPLA […]),viability score [3]
CCN(CC)CC#CCOC(=O)C(O)(c1ccccc1)C1CCCCC1.Cl (configuration not stated),0.873 ± 0.057,1.01 ± 0.11,1.05 ± 0.084,0.998 ± 0.047,1.12 ± 0.2,1.19 ± 0.29,1.02 (active)
O=C(NN=Cc1ccccc1C(F)(F)F)c1ccc(=O)[nH]n1,0.764 ± 0.062,0.877 ± 0.052,1.08 ± 0.098,0.964 ± 0.052,1.23 ± 0.08,1.28 ± 0.12,0.999 (active)
NC(=O)c1cc(NC(=O)c2ccc(Cl)c(Cl)c2)cc(C(N)=O)c1,1.15 ± 0.073,1.04 ± 0.13,1.01 ± 0.048,0.88 ± 0.032,0.943 ± 0.048,0.964 ± 0.096,0.997 (active)
CCOC(=O)C1=C(C)NC(C)=C(C(=O)OC)C1c1ccco1 (configuration not stated),1.03 ± 0.17,0.955 ± 0.1,1.03 ± 0.086,0.95 ± 0.037,1.14 ± 0.18,1.2 ± 0.25,1.01 (active)
Cl.Cl.O=C1c2c(O)ccc(O)c2C(=O)c2c(NCCNCCO)ccc(NCCNCCO)c21,0.0718 ± 0.0057,0.065 ± 0.0036,0.125 ± 0.011,0.0431 ± 0.0042,0.0592 ± 0.012,0.0943 ± 0.0079,0.388 (inactive)
COc1ccc(-c2coc3cc(O)ccc3c2=O)cc1,0.956 ± 0.29,1.1 ± 0.1,0.992 ± 0.13,0.904 ± 0.034,1.06 ± 0.1,1.05 ± 0.17,1.01 (active)
CCN1CCN(Cc2c(O)ccc3c2OC(=Cc2ccc(C)cc2)C3=O)CC1,1.05 ± 0.078,1.03 ± 0.14,1.2 ± 0.028,0.945 ± 0.058,0.967 ± 0.12,1.06 ± 0.13,0.995 (active)
CCCCCCCCCCCC1=C(O)C(=O)C=C(O)C1=O,0.901 ± 0.22,0.642 ± 0.034,0.675 ± 0.045,0.566 ± 0.019,0.823 ± 0.09,0.774 ± 0.086,0.167 (inactive)
Cc1nnc(C)n1N=Cc1ccc(Cl)c([N+](=O)[O-])c1,0.797 ± 0.062,0.874 ± 0.091,1.2 ± 0.1,0.898 ± 0.045,1.07 ± 0.072,1 ± 0.1,0.99 (active)
CC(=O)N1CCN=C1SCc1cccc(C(F)(F)F)c1,0.767 ± 0.06,0.698 ± 0.059,0.896 ± 0.029,0.572 ± 0.035,0.912 ± 0.068,0.88 ± 0.08,0.99 (active)
CC(C)(C)C1=CC2(C=C(C(C)(C)C)C1=O)Nc1cccc3cccc(c13)N2,0.874 ± 0.12,1.08 ± 0.062,0.96 ± 0.075,0.754 ± 0.037,1.17 ± 0.11,0.942 ± 0.078,1.01 (active)
COC(=O)c1ccc(CN2CCc3ccccc3C2)cc1,0.82 ± 0.089,1.17 ± 0.08,1.3 ± 0.059,0.832 ± 0.052,0.974 ± 0.1,1.5 ± 0.36,0.938 (active)
CNC(=O)Cc1cn(Cc2ccccc2)c2ccccc12,0.809 ± 0.19,1.11 ± 0.12,1.11 ± 0.082,0.947 ± 0.038,0.977 ± 0.11,1.05 ± 0.12,0.999 (active)
c1ccc(OCCOc2ccc(Nc3ccnc4cc5ccccc5cc34)cc2)cc1,0.294 ± 0.05,1.04 ± 0.067,1.8 ± 0.17,0.896 ± 0.035,1.48 ± 0.13,1.78 ± 0.17,0.23 (inactive)
O=C(O)C=C(CC(=O)O)C(=O)O,1.02 ± 0.084,1.05 ± 0.074,0.946 ± 0.021,0.996 ± 0.12,0.971 ± 0.038,0.983 ± 0.092,1 (active)
COc1ccc(CNc2oc(-c3ccc(COc4ccccc4C)o3)nc2C#N)cc1,1.48 ± 0.11,1.31 ± 0.074,2.3 ± 0.054,1.3 ± 0.073,0.887 ± 0.1,1.34 ± 0.32,0.934 (active)
COc1ccccc1OCC(O)CN1CCN(CC(=O)Nc2c(C)cccc2C)CC1 (configuration not stated),0.99 ± 0.087,0.943 ± 0.089,1.06 ± 0.056,0.967 ± 0.092,0.996 ± 0.061,0.936 ± 0.078,1 (active)
COc1ccc(NC(=O)CN(c2ccc(C)c(C)c2)S(C)(=O)=O)cc1,0.831 ± 0.068,1.02 ± 0.061,1.07 ± 0.12,0.88 ± 0.046,1.46 ± 0.084,1.53 ± 0.14,0.998 (active)
O=C(Cc1ccccc1)NCC(O)Cn1ccccc1=O (configuration not stated),0.84 ± 0.037,0.9 ± 0.12,1.02 ± 0.067,1.04 ± 0.072,1.26 ± 0.25,1.43 ± 0.42,1 (active)
NC(=O)c1ncn(C2OC(CO)C(O)C2O)c1O (configuration not stated),0.931 ± 0.076,0.895 ± 0.088,0.917 ± 0.1,1.04 ± 0.037,1.32 ± 0.16,1.46 ± 0.2,1.01 (active)
COc1cccc2c1C(=O)c1c(O)c3c(c(O)c1C2=O)C[C@@](O)(C(=O)CO)C[C@@H]3O[C@@H]1C[C@H](N)[C@@H](O)[C@H](C)O1 [Prestw-1752],0.219 ± 0.025,0.0896 ± 0.013,0.169 ± 0.016,0.264 ± 0.011,0.185 ± 0.05,0.33 ± 0.053,0.458 (inactive)
Cc1ccc(C2=NN3C(=N)C(=Cc4c[nH]c5ccccc45)C(=O)N=C3S2)cc1,0.997 ± 0.079,1.03 ± 0.065,0.932 ± 0.058,0.974 ± 0.024,1.38 ± 0.2,1.12 ± 0.21,1.01 (active)
Cc1cc(C)c2c(c1)[C@@H](N(Cc1cc(C(F)(F)F)cc(C(F)(F)F)c1)c1nnn(C)n1)CCCN2C[C@H]1CC[C@H](C(=O)O)CC1,0.717 ± 0.054,0.861 ± 0.097,1.08 ± 0.036,0.985 ± 0.058,0.955 ± 0.033,1.09 ± 0.14,1.01 (active)
c1cn2cc(-c3ccc4cn[nH]c4c3)nc(Nc3ccc(N4CCOCC4)cc3)c2n1,0.99 ± 0.24,0.759 ± 0.06,1.25 ± 0.12,0.24 ± 0.015,0.897 ± 0.12,1.1 ± 0.26,0.978 (active)
COc1ccc(NC(=O)CN(c2ccc(F)cc2)S(C)(=O)=O)c(OC)c1,0.872 ± 0.073,0.896 ± 0.067,1.05 ± 0.099,0.921 ± 0.042,1.23 ± 0.089,1.35 ± 0.14,0.999 (active)
CCOC(=O)C1=C(C)NC(C)=C(C(=O)OCC)C1c1ccc(O)cc1,1.41 ± 0.23,0.895 ± 0.083,1.35 ± 0.13,1.01 ± 0.03,0.971 ± 0.16,0.966 ± 0.099,0.991 (active)
